From PubChem BioAssay
This is a sample that favours compounds with a hit; in the whole collection about 1.3% have one here.
F-actin modifier – modifiers of F-actin cytoskeleton organization, primary screen, imaging, HUVEC, phalloidin staining, high-content imaging | HUVEC TNFa F-actin phalloidin imaging | inhibition, % at 2 µM | actives 0.18% (n = 91,000) | AID 836, 2007;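 active = inhibition above the batch mean plus 3 SD and confirmed as a hit by visual image inspection, cut at about 30% in these data, passing the limit was not always enough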
GALR2 agonist – GALR2 receptor agonists, primary screen, cell-based; Galanin receptor type 2 (Homo sapiens), O43603; GALR2-expressing cells, agonist activation read-out; activation, % (no concentration beside the values); actives 0.48% (n = 140,000); AID 803, 2007; in the data active = activation above about 5%, passing the limit was not always enough;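 also: 0% = vehicle buffer wells and 100% = reference agonist at full effect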
Target sequence (O43603 whole entry, looked up): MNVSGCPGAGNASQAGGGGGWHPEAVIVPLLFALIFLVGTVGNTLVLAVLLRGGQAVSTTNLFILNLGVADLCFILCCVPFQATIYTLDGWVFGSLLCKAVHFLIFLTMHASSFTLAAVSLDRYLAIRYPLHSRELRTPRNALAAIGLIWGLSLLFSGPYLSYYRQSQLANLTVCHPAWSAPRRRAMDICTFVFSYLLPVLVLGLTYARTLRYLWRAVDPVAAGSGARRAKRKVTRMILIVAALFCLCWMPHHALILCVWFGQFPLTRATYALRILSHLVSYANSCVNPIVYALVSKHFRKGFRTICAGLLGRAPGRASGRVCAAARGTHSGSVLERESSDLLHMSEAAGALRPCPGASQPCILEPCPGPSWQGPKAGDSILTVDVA
S1P2 agonist – S1P2 receptor agonists, primary screen, cell-based; activation, % at 4.5 µM; Sphingosine 1-phosphate receptor 2 (Homo sapiens), O95136; S1P2-expressing cell line, agonist reporter read-out; AID 729, 2007; actives 0.46% (n = 97,000); in the data active = activation above about 16%;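 also: 0% = vehicle low control and 100% = maximal reference agonist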
S1P2 antag – human S1P2 receptor antagonists, primary screen, cell-based; Sphingosine 1-phosphate receptor 2 (Homo sapiens), O95136; cell-based S1P2 antagonist assay, inhibition at 5 uM; inhibition, % at 5 µM; actives 0.21% (n = 97,000); AID 736, 2007; in the data active = inhibition above about 45%;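 also: CRE beta-lactamase reporter cells expressing human S1P2 stimulated with S1P; 0% = agonist at EC80 alone and 100% = agonist plus reference antagonist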
GALR2 blocker – GALR2 antagonists in receptor-expressing cells, primary screen; actives 0.39% (n = 140,000); antagonist mode; Galanin receptor type 2 (Homo sapiens), O43603; inhibition, % at 4 µM; in the data active = inhibition above about 27%;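 also: cells stimulated with galanin 1-16 at roughly its EC80; 0% = agonist challenge control and 100% = basal control without agonist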
Active calls of the source: *; . = no result given.

SMILES	F-actin modifier	GALR2 agonist	S1P2 agonist	S1P2 antag	GALR2 blocker
c1ccc(C(c2ccccc2)N2CCN(c3nc4ccccc4n4cnnc34)CC2)cc1	18.5	-0.3	23.8*	29.2	-0.7
O=[N+]([O-])c1cc(S(=O)(=O)N2CCCC2)ccc1N/N=C1/CCCc2ccccc21	.	-0.9	.	.	19.4
Cc1ccc(N2CCN(C(=O)c3ccccc3NC(=O)C3CC=CCC3C(=O)O)CC2)cc1 (stereo unspecified)	-26.8	-2.9	0.1	-13.8	8.2
Cc1cccc2sc(NNC(=O)c3ccc(S(=O)(=O)N4CCCC(C)C4)cc3)nc12 (stereo unspecified)	.	5.2*	.	.	-1.4
COc1cc2c(cc1OC)C1=C(C#N)CC/C(=N\S(=O)(=O)c3ccccc3)N1CC2	.	-0.7	49.2*	-51.1	-4.0
O=S(CC1CC1(Cl)Cl)CC1CC1(Cl)Cl (stereo unspecified)	.	-1.3	.	.	2.9
Cc1ccc(S(=O)(=O)N/N=C/c2cc(Br)c(C)o2)cc1	-6.2	-0.3	26.9*	-6.6	6.4
O=C(c1ccccc1)N1CCN(Cc2ccccc2)CC1	5.6	-0.5	-1.7	-6.5	11.5
O=C(Nc1ccc(O)c(-c2nc3ccccc3o2)c1)C1(c2ccc(Br)cc2)CCCC1	.	-0.5	.	.	-5.5
Fc1ccc(CSc2ncnc3c2oc2ccccc23)cc1	.	-0.7	.	.	-7.1
O=C(NCC(c1cccs1)N1CCOCC1)c1ccccc1NS(=O)(=O)c1cc([N+](=O)[O-])ccc1Cl (stereo unspecified)	.	-0.1	.	.	-24.0
CNC(=O)c1cc2c(=O)n3cc(C)ccc3nc2n(C(C)C)c1=N	20.1	16.2*	17.8*	-18.3	-0.4
CC(NC(=O)Nc1ccc([N+](=O)[O-])cc1)C(c1cccs1)N1CCCC1 (stereo unspecified)	.	2.1	.	.	-3.6
c1ccc2[nH]c(CSc3ncnc4c3oc3ccccc34)nc2c1	-9.0	0.7	31.6*	-28.0	4.4
O=C(COC(=O)c1cc(S(=O)(=O)N2CCOCC2)ccc1O)NCCc1ccccc1	3.1	-1.9	-0.3	-22.3	4.0
Cc1cc(C)c(C#N)c(SCc2nc3ccccc3[nH]2)n1	33.5*	0.9	4.2	-17.9	23.1
Fc1ccccc1-c1csc(=Nc2cccnc2)n1CCCn1ccnc1	.	1.4	.	.	4.2
CCCCNC(=O)CSc1cc(=O)n(C)c2ccccc12	30.8*	-1.5	-7.8	20.6	0.8
COc1ccc(Nc2nc(Nc3ccc(OC)cc3)nc(-n3[nH]c(=O)c(C)c3C)n2)cc1	-30.8	73.0*	-6.4	28.5	-1.7
Cc1nn(-c2ccccc2)c(Cl)c1/C=N/Nc1nc2ccccc2[nH]1	.	5.5*	.	.	12.6
O=C(COC(=O)C1c2ccccc2Oc2ccccc21)NC1CCS(=O)(=O)C1 (stereo unspecified)	72.5*	0.0	-1.3	14.3	4.7
CCOc1cc(CNc2ccc(CNc3ncn[nH]3)cc2)ccc1OCc1ccccc1	.	-1.4	.	.	-4.5
CC(Oc1ccc2ccc(=O)oc2c1)C(=O)c1ccccc1 (stereo unspecified)	.	-0.8	.	.	3.9
Cc1nn(-c2ccccc2)c(N2CCCC2)c1/C=N/n1cnc2scc(-c3ccccc3)c2c1=O	20.2	-1.6	-8.8	22.6	-5.0
CC(C)Sc1nnc(CNC(=O)C23CC4CC(CC(C4)C2)C3)n1C1CCCCC1	.	-0.5	.	.	-0.5
SMILES	F-actin modifier	GALR2 agonist	S1P2 agonist	S1P2 antag	GALR2 blocker
Cc1ccc(-n2c([O-])nc(-[n+]3ccccc3)c2C=O)cc1	37.0*	-1.4	0.1	18.0	6.8
COc1ccc(C)cc1S(=O)(=O)N1CCC(C(=O)N2CCN(C)CC2)CC1	.	-1.1	.	.	4.8
O=C(NCCN1CCOCC1)/C(=C\c1ccc(Br)cc1)NC(=O)c1cccs1	.	-1.5	.	.	-2.2
COC(=O)CN(c1ccc(F)cc1)S(=O)(=O)c1ccc2c(c1)OCCO2	96.3*	-0.6	-3.3	5.8	0.1
CCOc1cccc(NC(=O)Cc2cccs2)c1	.	-0.2	.	.	-6.7
CCN(CC)S(=O)(=O)c1cc(NC(=O)CSc2nc3c(cc2C#N)C(=O)CC(C)(C)C3)ccc1C	.	-0.1	.	.	8.1
O=C(O)c1cccc2cccnc12	4.5	-2.6	-4.0	16.6	6.9
C=CCNC(=O)c1c(Cl)nc(C)c([N+](=O)[O-])c1C	.	-0.2	.	.	1.3
CCCn1c(C(=O)OC)cc2c1ccn2-c1ccc(F)cc1	2.5	5.6*	-0.5	7.0	-17.0
CC(=O)Oc1cc2oc(=O)cc(C)c2cc1OC(C)=O	-6.2	6.0*	0.1	-16.7	-2.3
CC(=O)N(NC(=O)c1ccc(C)cc1)C1CC(=O)N(c2ccccc2Cl)C1=O (stereo unspecified)	.	-0.8	.	.	-5.8
N#CCSc1nnc(-c2ccccc2)c(-c2ccccc2)n1	16.6	-2.1	16.4*	-19.0	-8.5
Cc1cc(SCC#N)n2nc(C)c(-c3ccccc3)c2n1	-8.4	-1.4	16.3*	-32.6	-6.4
N#CCSc1nc(-c2ccccc2)c2cc(Cl)ccc2n1	.	-0.7	.	.	7.4
CC(C)(C)NC(=O)C(=O)NNC(=O)COc1ccc(Br)cc1	.	-0.4	.	.	0.4
CC(C)OCCCn1c(=NC(=O)c2ccncc2)c(C#N)cc2c(=O)n3ccccc3nc21	-13.7	11.9*	40.6*	-54.0	-22.9
Cc1ccc[n+](-c2[nH]c(=O)sc2/C=N/NC(=O)c2ccccc2[O-])c1	.	-0.2	.	.	9.3
COc1ccc(C2=Nn3c(nnc3-c3ccco3)SC2)cc1OC	23.4	-0.8	40.3*	-40.0	-11.9
CCc1nnc(NC(=O)CSc2nnc(COc3ccccc3)n2-c2ccc(C)cc2)s1	90.2*	-0.1	-3.2	26.2	-5.0
CCC(Sc1nc2cc(OC)c(OC)cc2c(=O)n1Cc1ccco1)C(=O)NCCOC (stereo unspecified)	1.4	1.0	17.8*	-47.7	2.6
Cc1ccc(NCC(=O)N/N=C/c2cccc(Oc3ccccc3)c2)cc1	.	-0.6	.	.	-2.1
Cc1ccccc1NC(=O)c1ccccc1NC(=O)c1ccco1	-8.8	-2.8	-1.9	-16.8	9.1
O=C(Nc1ccncc1)Nc1ccccn1	-13.0	-1.1	-4.4	13.3	-7.5
Cc1nn(S(=O)(=O)c2ccccc2)c(C)c1Sc1ccc([N+](=O)[O-])cc1	45.8*	-0.7	-8.0	0.4	0.1
CCN(CC)c1ccc2c(Cl)c(Br)c(=O)oc2c1	27.8	0.1	-17.5	103.0*	76.4*
SMILES	F-actin modifier	GALR2 agonist	S1P2 agonist	S1P2 antag	GALR2 blocker
O=C(NCc1ccco1)c1cc2ccc(O)cc2oc1=O	-2.8	144.6*	81.7*	-173.8	-70.0
Cn1cccc1/C=C1\SC(=O)N(c2ccc(O)cc2)C1=O	.	0.0	.	.	1.9
CCOC(=O)N1CCN(C(=O)c2ccc(NC(C)=O)cc2)CC1	0.5	-1.4	-10.6	10.8	9.0
Cc1cc(C)cc(Oc2nc(C(F)(F)F)nc3ccccc23)c1	14.6	-1.7	17.9*	-33.5	-3.5
CCCOc1cc(C)c(S(=O)(=O)NC2CC(C)(C)NC(C)(C)C2)cc1C	.	-1.2	.	.	-6.3
O=C(NCc1ccc(Cl)cc1)c1cnn2ccccc12	14.9	-3.2	-2.1	-0.6	-0.1
